The other results are listed elsewhere or left out. Records with an inconclusive call do not appear. Values without a mark were called inactive. The call rests on the fitted dose curve; in most records, active means well fitted curve in the direction sought with a large enough effect; inconclusive means small, poorly fitted or top-dose-only effect, or another doubt; inactive means no such curve, though single readings can be large or run the other way.
test: qHTS for Inhibitors of Glutaminase (GLS): Hit Confirmation in HRP Counterscreen; conditions: HRP/glutamate oxidase coupled Amplex Red fluorescence counterscreen; series mostly up to 46.1 µM; activity change, negative = inhibition: at the top concentration
Source text: Glutaminase (GLS) catalyzes the hydrolysis of glutamine into glutamate and ammonia. It plays a critical role in glutaminolysis, which is an important energy source for proliferating cells. It was shown that c-Myc, an oncogenic transcription factor known to regulate microRNAs and to stimulate cell proliferation, increases glutamine metabolism by stimulating the expression of GLS via direct suppression of miR23a and miR23b. […] GLS is also thought to play a pathogenic role on HAD using a human HIV-1 infected macrophage system. […] GLS inhibition limits glutamate release and provides neuroprotection against HIV-1 infected macrophages. […] The overall goal of this project is to identify small molecule inhibitors of GLS through quantitative high throughput screening (qHTS) of the MLSMR. A validated potent and selective inhibitor can be used as a tool molecule to further study the pharmacology of its target as well as explore its potential therapeutic application in cancer and inflammatory neurological disorders, such as HIV1-associated dementia (HAD) and multiple sclerosis. […]
3 uL of buffer are dispensed into black 1536-well plates and then 23 nL of compounds are transferred into the wells using a pin tool. […] The plate is quickly centrifuged before an initial read on the ViewLux is obtained. After a 30 min incubation at RT the plate is once again read on the ViewLux.

Compared with `COc1cc(OC)c(S(=O)(=O)Nc2ccccc2C(=O)O)cc1S(=O)(=O)Nc1ccccc1C(=O)O`, `CCN1C(=O)c2cccc3c(S(=O)(=O)Nc4ccccc4O)ccc1c23` is higher in “activity change, negative = inhibition” value: -3.19% for the first, -2.22% for the second.
